Data on 26 compounds can be found in PubChem BioAssay (Tox21).

Results filed as inconclusive are left out. Activity calls are given as the source filed them. Calls come from the whole dose curve; as a rule, active = well fitted cell-killing curve with a large enough effect in the repeat runs; inconclusive = weak or mixed curves, or effect the other way; inactive = flat fitted curve, though single readings scatter.
% is set by controls: 0 for no effect and ±100 for the full control effect.

The assay in a line: cAMP Responsive Elements (CRE) small molecule antagonists, cell-based qHTS assay: qHTS cell viability counter screen (AID 2060913). Note: nearly all actives have a fitted effect of over 40% in size. The following applies: CRE-bla HEK293T viability, CellTiter-Glo luminescence, 5 h; series mostly up to 92.4 µM; viability change, negative = cytotoxic: at the top concentration. The essentials:
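HEK293T CRE-bla, 2,000 cells/well, 18 h preincubation; cpd in DMSO + NKH477 0.25 uM final, 3 h 37 C/5% CO2; LiveBLAzer 2 h RT, then CellTiter-Glo 30 min RT, luminescence.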
On the technique in general: In qHTS, concentration-response curves come from the screen itself.
For the compound `Cc1cc(-n2nc3ccc(Cl)cc3n2)c(O)c(C(C)(C)C)c1`, the “viability change, negative = cytotoxic” value was 0.669% [at 42.5 µM] (inactive).
In the case of `CC(C)(C)C(=O)OCOC(=O)[C@@H]1N2C(=O)[C@@H](NC(=O)[C@H](N)c3ccccc3)[C@H]2SC1(C)C`, the “viability change, negative = cytotoxic” value was -0.451% [at 42.5 µM] (inactive).
Still for that read-out and setting: the same measure for `CC(C)(C)OC(=O)c1cccc(N)c1`: 14.3% (inactive).
As for `C[N+](C)(C)CCO`, the Potency result was “inactive”.
In the case of `CCCCCCCC/C=C\CCCCCCCC(=O)OCCO`, the “viability change, negative = cytotoxic” value is 15.7% (inactive).
`CCCC(C)CCC(C)=O` (stereo unspecified): the “viability change, negative = cytotoxic” value is -4.8% (inactive).
Regarding `CC(=O)NNC(C)=O`, the “viability change, negative = cytotoxic” value is 6.76% (inactive).
As to `C=CCNC(N)=S`, the Potency entry is “inactive”.
On to `C=CC(=O)OCCCC`, for which the Potency entry was “inactive”.
In the case of `CC(=O)CC(=O)Nc1ccccc1C`, the Potency result is “inactive”.
As to `O=C(O)/C=C/c1cnc[nH]1`, the “viability change, negative = cytotoxic” value was 8.81% (inactive).
For the compound `Cc1ccccc1C#N`, the “viability change, negative = cytotoxic” value is -0.303% (inactive).
As for `CCCCCC=CCC=CCCCCCCCC(=O)OCC`, the “viability change, negative = cytotoxic” value is -2.11% [at 42.5 µM] (inactive).
Regarding `c1ccc2n[nH]nc2c1`, the Potency entry was “inactive”.
Regarding `CCCC(=O)O`, the Potency result was “inactive”.
For the compound `CN(C)CCOCCO`, the “viability change, negative = cytotoxic” value was 0.677% (inactive).
In the case of `CNC(C)=O`, the “viability change, negative = cytotoxic” value was 5.11% (inactive).
As to `O=NO`, the Potency result is “inactive”.
On to `CC(=O)OCC(=O)[C@@]12N=C(C)O[C@@H]1C[C@H]1[C@@H]3CCC4=CC(=O)C=C[C@]4(C)[C@H]3[C@@H](O)C[C@@]12C`, for which the Potency entry was “inactive”.
Regarding `O=C(O)c1nc(Cl)c(Cl)c(Cl)c1Cl`, the “viability change, negative = cytotoxic” value was 12.1% (inactive).
Still for that read-out and setting: under `CCCCCCNC(=O)n1cc(F)c(=O)[nH]c1=O` stands 3.38% [at 42.5 µM] (inactive).
Regarding `CCOC(=O)N1CCC(=C2c3ccc(Cl)cc3CCc3cccnc32)CC1`, the Potency entry is “inactive”.
Regarding `Cc1ccc(C)c([N+](=O)[O-])c1`, the “viability change, negative = cytotoxic” value was 0.23% (inactive).
On to `CCCCCCCCCCCCCO`, for which the Potency entry is “inactive”.
Regarding `Cc1[nH]c(=O)c(C#N)cc1-c1ccc2nccn2c1`, the “viability change, negative = cytotoxic” value was 1.27% [at 42.5 µM] (inactive).
Take `COc1cc2c(cc1OC)C(C(C(=O)N(CCc1ccc(OC)c(OC)c1OC)CCc1ccc(OC)c(OC)c1OC)c1ccccc1)=NCC2` (stereo unspecified): the “viability change, negative = cytotoxic” value was 5.24% [at 42.5 µM] (inactive).
